# Experimental data: the supplement of paper PMC3545927
# The list shows a part of the results. How many sequences the whole screen found active is unknown.
# B1: HC1100 (peptide)
# chain: CALVNLLPAIAGNASASA
# B2: HC219 (peptide)
# chain: CARNLGKVIDAGNASASA
# B3: HC311 (peptide)
# chain: CATQGCNCSIAGNASASA
# B4: DV3 (peptide)
# chain: CARPRRTKKTAGNASASA
# B5: FS-710 (peptide)
# chain: CARPRRMKREAGNASASA
# B6: FS-1650 (peptide)
# chain: CARKRRAKREAGNASASA
# B7: FS-529 (peptide)
# chain: CAGDGRSYRGAGNASASA
# B8: FS-892 (peptide)
# chain: CAVMGRMKREAGNASASA
# B9: FS-953 (peptide)
# chain: CARMDRVKKEAGNASASA
# B10: FS-125 (peptide)
# chain: CAGKGRKYREAGNASASA
# B11: HC2209 (peptide)
# chain: CAEVVTSYWVAGNASASA
# B12: HC714 (peptide)
# chain: CADLVGWPAPAGNASASA
# B13: HC261 (peptide)
# chain: CAYHVTNDCPAGNASASA
# B14: FS-809 (peptide)
# chain: CAKKWRMKREAGNASASA
# B15: FS-843 (peptide)
# chain: CAPWQRVDRDAGNASASA
# B16: HC389 (peptide)
# chain: CAASCRPLTDAGNASASA
# B17: FS-357 (peptide)
# chain: CALQGRSSRDAGNASASA
# B18: HC636 (peptide)
# chain: CANHLTPLRDAGNASASA
# B19: HC1148 (peptide)
# chain: CASWLRDIWDAGNASASA
# B20: FS-840 (peptide)
# chain: CAPPPRRTRDAGNASASA
# B21: FS-639 (peptide)
# chain: CAAFGRRRRDAGNASASA
# B22: FS-430 (peptide)
# chain: CAGQPRRSRDAGNASASA
# B23: FS-164 (peptide)
# chain: CAGRLRPLRDAGNASASA
# B24: HC2009 (peptide)
# chain: CAVYCCSMSYAGNASASA
# B25: HC1942 (peptide)
# chain: CATTPCSGSQAGNASASA
# B26: FS-871 (peptide)
# chain: CASRMREDRDAGNASASA
# B27: FS-1158 (peptide)
# chain: CARHIRRRRDAGNASASA
# B28: FS-647 (peptide)
# chain: CADRRRRRRDAGNASASA
# B29: FS-1671 (peptide)
# chain: CAFQRRMAGMAGNASASA
# B30: FS-906 (peptide)
# chain: CAFQRRRRRDAGNASASA
# B31: FS-2937 (peptide)
# chain: CARHIRLVLKAGNASASA
# B32: FS-177 (peptide)
# chain: CALTRRMRRDAGNASASA
# B33: HC1946 (peptide)
# chain: CAMCTTPCSGAGNASASA
# B34: HC2390 (peptide)
# chain: CAEVPCHRVSAGNASASA
# B35: HC1979 (peptide)
# chain: CAEPTTPCSGAGNASASA
# B36: HC310 (peptide)
# chain: CAWTTQGCNCAGNASASA
# B37: HC1788 (peptide)
# chain: CAWEMEECSQAGNASASA
# B38: HC484 (peptide)
# chain: CATRGERCDLAGNASASA
# B39: HC2135 (peptide)
# chain: CAEHVVCCSMAGNASASA
# B40: HC2098 (peptide)
# chain: CAVVCCSMSTAGNASASA
# B41: FS-101 (peptide)
# chain: CATTDRRRRDAGNASASA
# B42: HC640 (peptide)
# chain: CAWAHNGLRDAGNASASA
# B43: FS-657 (peptide)
# chain: CAGRPRSRKIAGNASASA
# B44: FS-432 (peptide)
# chain: CAGRPRRRRDAGNASASA
# B45: FS-737 (peptide)
# chain: CAYGCRRRRDAGNASASA
# B46: FS-346 (peptide)
# chain: CALAFRRRRDAGNASASA
# Molecular target: furin, P09958
# Sequence (P09958 whole entry): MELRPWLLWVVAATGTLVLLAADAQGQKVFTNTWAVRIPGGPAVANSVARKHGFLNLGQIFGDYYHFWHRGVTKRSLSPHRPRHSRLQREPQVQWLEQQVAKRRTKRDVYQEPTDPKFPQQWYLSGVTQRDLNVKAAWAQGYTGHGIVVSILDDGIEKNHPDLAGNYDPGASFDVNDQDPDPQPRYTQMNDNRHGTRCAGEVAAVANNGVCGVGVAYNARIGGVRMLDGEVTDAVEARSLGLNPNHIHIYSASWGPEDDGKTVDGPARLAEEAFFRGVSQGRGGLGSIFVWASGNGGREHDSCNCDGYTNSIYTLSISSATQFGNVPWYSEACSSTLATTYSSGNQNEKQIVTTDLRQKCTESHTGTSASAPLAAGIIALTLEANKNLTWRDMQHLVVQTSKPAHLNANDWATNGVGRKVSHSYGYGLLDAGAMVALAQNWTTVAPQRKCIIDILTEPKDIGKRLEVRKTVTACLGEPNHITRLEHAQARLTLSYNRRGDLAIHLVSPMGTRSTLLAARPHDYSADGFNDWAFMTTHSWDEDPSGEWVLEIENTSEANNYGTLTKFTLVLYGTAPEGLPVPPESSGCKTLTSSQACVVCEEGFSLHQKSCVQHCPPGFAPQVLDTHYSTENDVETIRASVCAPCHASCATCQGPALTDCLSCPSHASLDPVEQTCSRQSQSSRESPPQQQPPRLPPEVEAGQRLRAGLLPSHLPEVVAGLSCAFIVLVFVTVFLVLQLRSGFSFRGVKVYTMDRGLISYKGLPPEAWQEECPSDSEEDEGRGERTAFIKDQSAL
# Assay: furin cleavage Z-score vs untreated control; higher = more cleavage, active = 3.5 or more, inactive = 1 or less, 8 variable residues between constant flanks
# Outline: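 Peptides 8 residues long, fused to a cDNA oligonucleotide, were fixed to magnetic beads by the N-terminus and exposed to purified furin. The 0.01 ml reactions contained 50 mM HEPES pH 7.5 with CaCl2 and NaCl at 1:10 enzyme:substrate and ran 7.5, 15 or 30 min. For the cleavage Z-score, log counts of sequenced released DNA were compared with furin-free reactions, lowess-adjusted and scaled by median absolute deviation.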
Sequence,furin cleavage Z-score (7.5 min),furin cleavage Z-score (15 min),furin cleavage Z-score (30 min)
B1,1.21,0.684 (inactive),0.808 (inactive)
B2,-0.809 (inactive),0.0222 (inactive),-1.18 (inactive)
B3,-0.897 (inactive),-0.922 (inactive),-0.937 (inactive)
B4,0.136 (inactive),1.59,1.15
B5,12.1 (active),12.6 (active),8.41 (active)
B6,13 (active),13.6 (active),9.6 (active)
B7,-0.56 (inactive),-0.653 (inactive),-0.179 (inactive)
B8,13 (active),13.9 (active),9.25 (active)
B9,0.785 (inactive),2.5,3.22
B10,8.32 (active),9.76 (active),7.89 (active)
B11,-1.41 (inactive),-1.3 (inactive),-1.27 (inactive)
B12,-0.648 (inactive),-0.464 (inactive),-1.65 (inactive)
B13,-0.934 (inactive),-0.574 (inactive),-0.88 (inactive)
B14,12.2 (active),12.8 (active),10.8 (active)
B15,-0.541 (inactive),0.153 (inactive),-0.511 (inactive)
B16,-0.403 (inactive),-0.436 (inactive),0.514 (inactive)
B17,0.94 (inactive),1.14,2.12
B18,-0.625 (inactive),-0.983 (inactive),-0.425 (inactive)
B19,-1.29 (inactive),-0.331 (inactive),0.22 (inactive)
B20,7.22 (active),7.26 (active),5.47 (active)
B21,6.8 (active),6.94 (active),5.25 (active)
B22,8.53 (active),9.91 (active),6.63 (active)
B23,6.08 (active),7.11 (active),5.86 (active)

Sequence,furin cleavage Z-score (7.5 min),furin cleavage Z-score (15 min),furin cleavage Z-score (30 min)
B24,-0.694 (inactive),-1.09 (inactive),-1.22 (inactive)
B25,-0.135 (inactive),-0.54 (inactive),-2.05 (inactive)
B26,-0.996 (inactive),-0.456 (inactive),1.09
B27,10.5 (active),10.7 (active),6.88 (active)
B28,7.06 (active),7.21 (active),4.92 (active)
B29,-0.225 (inactive),-0.266 (inactive),0.306 (inactive)
B30,11.2 (active),12 (active),8.45 (active)
B31,-1.39 (inactive),-0.583 (inactive),-0.338 (inactive)
B32,14 (active),14.8 (active),9.72 (active)
B33,0.117 (inactive),1.58,0.427 (inactive)
B34,2.12,0.773 (inactive),2
B35,-1.55 (inactive),-0.645 (inactive),-0.627 (inactive)
B36,0.795 (inactive),-2.96 (inactive),-0.152 (inactive)
B37,1.14,0.864 (inactive),-0.48 (inactive)
B38,-0.0552 (inactive),1.25,1.03
B39,0.471 (inactive),-0.688 (inactive),1.47
B40,0.887 (inactive),-0.156 (inactive),0.445 (inactive)
B41,9.9 (active),8.9 (active),5.67 (active)
B42,0.594 (inactive),0.97 (inactive),-0.0784 (inactive)
B43,-0.514 (inactive),-1.38 (inactive),0.291 (inactive)
B44,11.8 (active),13.5 (active),9.18 (active)
B45,9.65 (active),10.6 (active),8.47 (active)
B46,7.62 (active),8.27 (active),6.14 (active)
